{"source": "the supplement of paper PMC6555819"}
{"system": "VDR:RXRa (NR concentration 270 nM, RXRa partner concentration 90 nM)", "assay": "PBM binding z-score (relative to random genomic background probes); higher = stronger binding; sequences stand for … in GC…GCGATTGACAGCGTAGAATGAAGG", "protocol": "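Protein-binding microarray (Agilent 4x180K custom design, double-stranded 60-nt probes: 5' GC cap, 34-nt variable region, 24-nt constant primer region; full probe sequence given). Purified or IVT nuclear receptor:RXRα heterodimers (3:1 NR:RXRα, mostly 270:90 nM) or homodimers were incubated for 1 h in PBS with 2% milk and no ligand, then detected with Alexa488 antibodies. Fluorescence from o1-orientation probes (~5 replicates averaged) was converted to z-scores against 500 random hg19 background probes. Variable regions are seed direct-repeat (DR0–DR5) sites, all their single-nucleotide variants and half-site ablations.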"}
{"sequence": "TCTATTAGTTGAAGGGCACCCGACGAGTCCGTTT", "PBM binding z-score": 1.02}
{"sequence": "AATACAGGGTCACCAGGCCAGAGTAGGTACGAAT", "PBM binding z-score": 4.82}
{"sequence": "AGAATGAGGTTACCAACGATCAGGGAAACGCTTG", "PBM binding z-score": 1.28}
{"sequence": "CCTACTGAGCCACGAAAGGTCATTGATTCAGTGA", "PBM binding z-score": 3.97}
{"sequence": "TCATATAGGTAATACAGTTGAAAGTCGGCATCTA", "PBM binding z-score": 1.63}
{"sequence": "ACAGACAGGTGAGTCAAGGTAACTCAGCTGGACG", "PBM binding z-score": -0.187}
{"sequence": "ACAGACAGGTGTTGAAGGTAACTCAGGCTATCAT", "PBM binding z-score": -0.203}
{"sequence": "TGAATAAGGTTATAAGATCAGGGAACGTTGCAAA", "PBM binding z-score": 0.743}
{"sequence": "GGAACGATGGCAAGTTGATAGCAGAGTTTGATGG", "PBM binding z-score": -0.469}
{"sequence": "ACTTACGGGTCAACTAGGTTATAGCACGCGTATA", "PBM binding z-score": 5.88}
{"sequence": "CCTACTGGGCCACGAAAGGTCACTGATTCAGTGA", "PBM binding z-score": 3.77}
{"sequence": "CGAACGAGGGCATGAGTTGATAGCAAATGCCGAT", "PBM binding z-score": 1.43}
{"sequence": "CCTACCGGGCCATTCAGAGGTCATTGATCATATG", "PBM binding z-score": 4.24}
{"sequence": "GGAACCAGGGCATTCGAGTTGATAGCATGGCGAT", "PBM binding z-score": 2.21}
{"sequence": "GCAGACAGGTGAAACGCAGGTAGCTCAGGGTGGC", "PBM binding z-score": -0.649}
{"sequence": "TCGAGTAGGTTACCAATGGGACATTCAGCTTTCT", "PBM binding z-score": -0.0477}
{"sequence": "CCTAGCAGGCCAATCTGGGTCAGTCAAGGCTTGA", "PBM binding z-score": -0.258}
{"sequence": "TCTTGTAGATCAACAGGAGGTTAAGTAAGATCGA", "PBM binding z-score": 0.844}
{"sequence": "ATCTCTTGGTAAGACTCAGTTCAGTGAAGAACGC", "PBM binding z-score": 0.946}
{"sequence": "GATACAGGGTCAGCGAGAGGCCAGAGTATGGAAA", "PBM binding z-score": 3.67}
{"sequence": "CCTACTGGGCCATAAAGGTCATTGATGCCGATAA", "PBM binding z-score": 4.93}
{"sequence": "CCTAGTAGTTGACCATAAGGGCAACCGAAGCTCG", "PBM binding z-score": 0.633}
{"sequence": "ATCTCTAGGTAAGACTCAGTTCAGTGCAGAACGC", "PBM binding z-score": 0.866}
{"sequence": "TATACAGGGTCAAAGACCAGAGTACGAATGTCGA", "PBM binding z-score": 4.43}
{"sequence": "CCTAGCAGGCCAATCTGGGTCTCTCAAGGCTTGA", "PBM binding z-score": -0.64}
{"sequence": "TCAGACAGGAGAAGGTAACTCAGGTACGCAGTCG", "PBM binding z-score": 0.714}
{"sequence": "CCTTCTAGGTCAATGGTCAGCTAAAGCAGCTCGC", "PBM binding z-score": 1.16}
{"sequence": "CCTGCTAGGTCAATTGTCAGCTAAAGCAGCTCGC", "PBM binding z-score": 0.479}
{"sequence": "TTTTGTAGATCAAGCAGGTTAAGAAAGCCTGAGT", "PBM binding z-score": 0.649}
{"sequence": "CCTACTGGGACATCAGGTCATTGATATCAACGTT", "PBM binding z-score": 1.99}
{"sequence": "CGTCCAAGGTCATAGGAGGTTAGTGAAGACAGAT", "PBM binding z-score": 5}
{"sequence": "CAAACTTGGTCACAGAGGTCAAAGTCCGTGCGTA", "PBM binding z-score": 6.59}
{"sequence": "TCGAGTAGGTTAGTCGGGGCATTCAGCCAACATA", "PBM binding z-score": 2.07}
{"sequence": "CGTTACGGGTCACTCCAGGTTATAGCATCGGAGT", "PBM binding z-score": 4.5}
{"sequence": "ACTAGCAGGCCAAGTTTGGGACACTCAAACAAAG", "PBM binding z-score": -0.55}
{"sequence": "CTACCAAGGTGAACAGGGTCGTTGATTACTATTC", "PBM binding z-score": 5.66}
{"sequence": "CCTTACGGGTCACTCCAGGTTATACCATCGGAGT", "PBM binding z-score": 4.19}
{"sequence": "AATACAGGGTCATCGTAGGCCTGAGTACGCACAG", "PBM binding z-score": 4.97}
{"sequence": "CCTACTGGGCCACGATAGGTCATTGATTCAGTGA", "PBM binding z-score": 1.15}
{"sequence": "AGTCAAAGTTCAGGAAGAGGTAACGTAAAGCACG", "PBM binding z-score": 2.96}
